# Test results taken from PubChem BioAssay AID1508622 (National Center for Advancing Translational Sciences (NCATS), 2021).
# A number with no mark means an inactive call. Active and inactive are the calls of the source. The call rests on the fitted dose curve; in most records, active means well fitted activation curve with a large enough effect; inconclusive means small, poorly fitted or top-dose-only effect; inactive means no such curve, though single readings can be large or run the other way.
# Assay: Confirmatory qHTS for Identification of Small Molecule Activators of Huntingtin-Antisense Promoter Activity
# Conditions: HEK293 HTT-AS promoter firefly luciferase reporter, 24 h; series mostly up to 57.5 µM; activity change, positive = activation: at the top concentration
# How it was run: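 Activity normalized between vehicle control (0%) and zero RLU (-100%) from firefly luminescence (Dual-Glo). Compounds, up to 57.5 uM final, incubated 24 h at 37C on HEK293 reporter cells plated 24 h earlier.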
# Potency means the concentration at half of the fitted maximal effect.
SMILES,"activity change, positive = activation",Potency
CCC1=Nc2cc(C(=O)NC3CCCC3)ccc2Sc2ccc(Cl)cc21,-32.8%,–
CCc1ccc2c(c1)-c1ccccc1S(=O)(=O)N2CC(=O)N1CCCCC1,–,9.53 µM (active)
COc1cc(NC(=O)Cn2nc(C(F)(F)F)c3c2CCC3)cc(OC)c1OC,-42.7%,–
CCc1ccc(CNC(=O)c2cccc(-n3c(C)nc4cccnc43)c2)cc1,-56.2%,–
CCc1cccc(C)c1NC(=O)Cn1cc2c(n1)CCCC2,-85.6%,–
COc1ccc(C(=O)NCCSc2c(C)[nH]c3ccccc23)cc1,-24%,–
O=C1CSC2(C(=O)N(Cc3cccc(C(F)(F)F)c3)c3ccccc32)N1c1ccc(F)c(F)c1 (centres undefined),-57.6%,–
COc1cccc(CNC(=O)c2ccc(-c3nc(COc4ccccc4)c(C)o3)cc2)c1,-27.9%,–
CCc1ccc(OCC2c3cc(OC)c(OC)cc3CCN2C(=O)COc2ccccc2)cc1 (centres undefined),-22.3%,–
Cc1ccc(C(=O)Nc2ccc(S(=O)(=O)N(Cc3ccccc3)c3ccccc3)cc2)cc1,-32.1%,–
Cc1ccc(-c2onc(C)c2C)cc1S(=O)(=O)N1CCC(C)CC1,-92.6%,–
O=C(Cc1ccccc1)Nc1cccc(-c2cn3cccnc3n2)c1,–,10.7 µM (active)
Cc1cccc(N2CCN(C(=O)C3CCN(S(=O)(=O)c4c(C)noc4C)CC3)CC2)c1C,-52.4%,–
Cc1ccc(NCc2cccn2-c2nnc(N3CCC(C(=O)NC(C)C)CC3)s2)cc1,-33.6%,–
COc1ccc(-c2noc(Cn3c(=O)c4ccccc4n(CC(=O)Nc4cccc(C(F)(F)F)c4)c3=O)n2)cc1,-22.2%,–
Cc1ccc(-c2cc(N)n(Cc3cccc(Cl)c3)n2)cc1,-47.6%,–
COC(=O)c1c(C)oc2ccc(N(C(=O)c3ccncc3)S(=O)(=O)c3cc(C)ccc3C)cc12,-90.5%,–
CC(C)OCc1cc(CN2CCN(c3ccccc3)CC2)c(O)c2ncccc12,-34.5%,–
CSc1ccc(CCNc2ncnc3onc(C)c23)cc1,-77.5%,–
CCOc1cc(C(=O)Nc2ccc3oc(-c4ccc(CC)cc4)nc3c2)cc(OCC)c1OCC,-13.9%,–

SMILES,"activity change, positive = activation",Potency
Cc1noc2ncnc(NCc3cccc(Cl)c3)c12,-40%,–
COc1ccccc1NC(=O)CSc1nnc2c(n1)[nH]c1ccccc12,-24.4%,–
Cc1ccc(Cl)cc1N1CCN(C(=O)c2ccc3c(c2)N(Cc2ccc(F)cc2)CCS3)CC1,-36.5%,–
COc1cc(NC(=O)c2cnc3c(-c4ccc(F)cc4)c(C)nn3c2C)cc(OC)c1,-4.67%,–
Cc1ccc(Nc2ccc(N3CCN(C(=O)c4ccc([N+](=O)[O-])cc4Cl)CC3)nn2)cc1,-30%,–
COc1cc(OC)c(OC)cc1CN1CCc2nc(N3CCN(c4ncccn4)CC3)ncc2C1,-35.1%,–
O=C(Cn1cc(S(=O)(=O)Cc2ccccc2F)c2ccccc21)Nc1ccc(F)c(Cl)c1,-56.5%,–
CCS(=O)(=O)c1ccc(C(=O)N2CCN(c3nc4c(OC)ccc(C)c4s3)CC2)cc1,-43%,–
Cc1ccc(CCNC(=O)C2CCN(c3nnc(-n4cccc4CNc4ccc(C)cc4)s3)CC2)cc1,-36.5%,–
C=Cc1ccc(Cn2c(C(=O)O)c(CNCc3ccccc3)c3ccc(C)cc32)cc1,-49%,–
Cc1ccc(NC(=O)c2cc(S(=O)(=O)N3CCc4ccccc43)ccc2F)cc1Cl,-23.8%,–
Cc1cccc(N2CCN(S(=O)(=O)c3ccc4c(c3)CCCN4C(=O)C3CCC3)CC2)c1C,-65.5%,–
O=C(COCc1cc(-c2ccc3c(c2)OCO3)on1)N1CCN(c2cccc(C(F)(F)F)c2)CC1,-23.9%,–
CCN(CC)CCOc1ccc(C(=C(Cl)c2ccccc2)c2ccccc2)cc1,-7.48%,–
FC(F)(F)c1cccc(Nc2c3c(nc4ccc(Cl)cc24)CCC3)c1,-57.1%,–
COc1ccc(CCNC(=O)c2ccc3c(c2)N(Cc2ccc(F)cc2)CCS3)cc1OC,-33.8%,–
Cc1cccc(N2CCN(S(=O)(=O)c3ccc4c(c3)C(C(C)C)C(=O)N4)CC2)c1C (centres undefined),-93.9%,–
COc1ccc(C2(CNC(=O)C(=O)Nc3cccc(C(F)(F)F)c3)CCCC2)cc1OC,-9.16%,–
Cn1c(=O)n(C)c2cc(NS(=O)(=O)c3ccccc3)c(NCc3ccccc3)cc21,0.499%,–
